# Out of some 220,000 compounds screened, about 710 (0.32%) were called active. No stated cut-off is given here; in the data, active means binding response below about 49% or above about 150%; inactive means in between. The list comes from a sample in which actives are over-represented; it also holds similar structures and randomly drawn compounds.
# Molecular target: Guanine nucleotide-binding protein G(o) subunit alpha (Homo sapiens) (UniProt P09471)
# Experiment: RGS4-Galphao interaction inhibitors and enhancers – biochemical, multiplexed bead flow cytometry, primary screen (AID 1415);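 further: fluorescent Galphao activated with aluminum fluoride binding bead-coupled RGS4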
# Conditions: at 10 µM, actives lie on both sides
# Guanine nucleotide-binding protein G(o) subunit alpha (Homo sapiens), sequence (P09471 whole entry, looked up): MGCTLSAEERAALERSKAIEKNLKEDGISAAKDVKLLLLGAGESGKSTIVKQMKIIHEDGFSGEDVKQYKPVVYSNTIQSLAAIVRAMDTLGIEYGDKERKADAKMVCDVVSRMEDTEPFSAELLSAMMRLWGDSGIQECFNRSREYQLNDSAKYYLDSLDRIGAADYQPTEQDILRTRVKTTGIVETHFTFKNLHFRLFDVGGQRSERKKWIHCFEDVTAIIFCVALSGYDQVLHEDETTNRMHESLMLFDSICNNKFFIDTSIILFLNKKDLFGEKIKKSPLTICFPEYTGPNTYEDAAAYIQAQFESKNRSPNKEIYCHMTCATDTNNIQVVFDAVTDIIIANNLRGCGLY
row,SMILES,binding response (% of control)
1,Cc1cc(C)cc(N(CC(=O)Nc2c(C)n(C)n(-c3ccccc3)c2=O)S(C)(=O)=O)c1,-43.6% (active)
2,O=C(NC1CCc2ccccc21)C12CN(Cc3ccccc3)CC1C(c1cccc([N+](=O)[O-])c1)=NO2 (stereo not given),99.7% (inactive)
3,COCCCN1C(=O)C(=O)/C(=C(/O)c2ccc3c(c2)CC(C)O3)C1c1cccnc1 (stereo not given),95% (inactive)
4,CS(=O)(=O)c1sc(C(=O)NC(=S)Nc2ccc(OC(F)(F)F)cc2)c2c1C=CCC2,113% (inactive)
5,COC(=O)c1c(C(=O)OC)c(-c2cccc(C)c2)n2c1CS(=O)C2 (stereo not given),91.5% (inactive)
6,C=CCc1cccc2cc(C(=O)NC3CCCC3)c(=O)oc12,97.8% (inactive)
7,Cc1ccccc1C1=NC(C(F)(F)F)(C(F)(F)F)c2c(n(-c3ccc(F)cc3)c(=O)[nH]c2=O)N1,104% (inactive)
8,COc1ccc(/C=C/C(=O)Nc2ccc(C34CC5CC(CC(O)(C5)C3)C4)cc2)cc1OC,102% (inactive)
9,CCOc1ccc(-c2ccc(SCC(=O)N3CCOCC3)nn2)cc1,104% (inactive)
10,CCOC(=O)c1c(Cc2ccc(Cl)cc2)c[nH]c1C,102% (inactive)
11,CCOC(=O)C1=C(C)NC(=O)N(C(C)=O)C1c1ccc(Cl)cc1 (stereo not given),115% (inactive)
12,CCN(CC)S(=O)(=O)c1ccc(NC(=O)c2cccnc2Cl)c(NC(=O)c2cccnc2Cl)c1,101% (inactive)
13,C=C(C)C(=O)Nc1cccc(C2=NOC3(C2)C[C@H](C(N)=O)N(C(=O)C(c2ccccc2)c2ccccc2)C3)c1 (stereo not given in full),100% (inactive)
14,C/C(=N\NC(=S)NC(C)C)c1ccc(C(C)(C)C)cc1,102% (inactive)
15,COc1cccc(C(=O)NCCSc2ccc(Br)cc2)c1,19.5% (active)
16,CCOc1ccc(-c2c(C)n([O-])c3c([n+]2=O)CCCC3)cc1,102% (inactive)
17,Cc1ccccc1CC1(CO)CCCN(C(=O)c2cc(-c3ccccc3)no2)C1 (stereo not given),110% (inactive)
18,CC(NC(=O)C(=O)Nc1nccs1)c1ccccc1 (stereo not given),94.3% (inactive)
19,NC(=O)[C@H]1CC2(CC(c3cccc(NC(=O)[C@H]4CCC(=O)N4)c3)=NO2)CN1C(=O)c1ccccc1C(=O)c1ccccc1 (stereo not given in full),101% (inactive)
20,CC(C)C(NS(=O)(=O)c1cccs1)C(=O)Nc1nc(C(C)(C)C)cs1 (stereo not given),99% (inactive)

row,SMILES,binding response (% of control)
1,O=S(=O)(c1ccccc1)N(CC(O)CN1CCCCC1)c1ccccc1 (stereo not given),103% (inactive)
2,Cc1ccc(N(CC(O)CN2CCCC2)S(=O)(=O)c2ccccc2)cc1 (stereo not given),101% (inactive)
3,Cc1ccc(Cn2ccc(NC(=O)C3C4CCC(C4)C3C(=O)O)n2)cc1 (stereo not given),103% (inactive)
4,COCCCNC(=S)N(Cc1ccccc1)Cc1ccc(F)cc1,106% (inactive)
5,CCOC(=O)c1ccc(NC(=O)c2nc[nH]c2C(=O)N[C@@H](CCCCNC(=O)OC(C)(C)C)C(=O)OC(C)(C)C)cc1,96.7% (inactive)
6,Nc1ccc(C(=O)OCC(=O)NC2CCS(=O)(=O)C2)cc1[N+](=O)[O-] (stereo not given),-18.4% (active)
7,COc1ccc(NC(=O)Cn2c(=O)n(Cc3ccco3)c(=O)c3ccccc32)cc1,101% (inactive)
8,Cc1cnc(C(=O)OCC(=O)N2CCc3ccccc32)cn1,104% (inactive)
9,CC(CC(=O)C1C(C)C=CCC1(C)C)NNC(N)=O (stereo not given),101% (inactive)
10,C=CCn1c(=NC(=O)c2cccs2)sc2cc(NC(C)=O)ccc21,154% [activator] (active)
11,Cc1ccsc1/C=N/Nc1ccc(Cl)nn1,108% (inactive)
12,O=C(c1ccc(=O)oc1)N1CCC(C(O)(c2ccccc2)c2ccccc2)CC1,100% (inactive)
13,Cc1cccc(S(=O)(=O)CC(=O)Nc2nc(-c3ccccc3)cs2)c1,183% [activator] (active)
14,C=CCn1c(=NC(=O)c2ccc(S(=O)(=O)N3CCCC3)cc2)sc2cc(NC(C)=O)ccc21,94.5% (inactive)
15,OCCC1CN(Cc2ccc(Oc3ncccn3)cc2)CCN1CCc1ccccc1 (stereo not given),98.9% (inactive)
16,CC(C)=CCc1c(O)c(CC=C(C)C)c2occ(-c3ccc(O)cc3)c(=O)c2c1O,96.8% (inactive)
17,CCNC(=O)CC1C(=O)N(c2ccc(F)cc2)C(=O)N1CCc1sccc1C (stereo not given),99.7% (inactive)
18,COc1ccccc1NC(=O)CCCc1c[nH]c2ccccc12,440% [activator] (active)
19,COc1cc(C(=O)OCc2ccc([N+](=O)[O-])cc2)cc(OC)c1OC,98.2% (inactive)
20,CCOc1ccccc1NC(=O)CCN1CCN(S(=O)(=O)c2ccc(OC)cc2)CC1,97% (inactive)

row,SMILES,binding response (% of control)
1,Cc1ccc(Cn2ccc(NC(=O)c3cc(C(C)C)on3)n2)cc1,49% (active)
2,O=C(CCCCCn1c(=O)[nH]c2ccccc2c1=O)NCCc1c[nH]c2ccccc12,100% (inactive)
3,CC(Oc1ccccc1)C(=O)Nc1oc(-c2ccco2)c(-c2ccco2)c1C#N (stereo not given),96.1% (inactive)
4,Cc1ccc(N2C(=O)C(Cc3ccccc3)NC2=S)cc1 (stereo not given),104% (inactive)
5,COCCCn1c(-c2cccs2)nc2nc3ccccc3nc21,103% (inactive)
6,Cc1ccc(NC(=O)CNCc2ccccn2)cc1S(=O)(=O)N(C)C,97.3% (inactive)
7,COc1cc(OC)cc(C(=O)NCCSCc2ccco2)c1,93.2% (inactive)
8,Cc1cc(C)n(CC(O)CN(c2ccccc2)S(=O)(=O)c2ccc3ccccc3c2)n1 (stereo not given),13.8% (active)
9,CC(NC(=O)C1CCC(CNc2c(N3CCOCC3)c(=O)c2=O)CC1)c1ccccc1 (stereo not given),99.8% (inactive)
10,Cc1ccc(S(=O)(=O)CC(=O)Nc2c(C)n(C)n(-c3ccccc3)c2=O)cc1,97.9% (inactive)
11,O=C(NC1CCCCC1)c1ccc(CNc2c(N3CCOCC3)c(=O)c2=O)cc1,102% (inactive)
12,Cc1c(S(=O)(=O)NCc2ccccc2)c(=O)n(C)c(=O)n1C,103% (inactive)
13,CN(C)c1ccc(/C=N/NC(=O)c2ccc(Cn3cc(Br)cn3)o2)cc1,98.7% (inactive)
14,O=S(=O)(NC(=S)Nc1ccccc1)c1ccc(F)cc1,103% (inactive)
15,NC1=NC[C@@H](Cc2ccc(O)cc2)N1CC1CCCCC1,87.1% (inactive)
16,COc1ccc(OC)c(/C=N/NC(=O)CSc2nnc(C)n2-c2ccccc2)c1,96.1% (inactive)
17,O=C(NCc1ccc(F)cc1)C1CCC(CNc2c(N3CCOCC3)c(=O)c2=O)CC1 (stereo not given),11.6% (active)
18,Cc1ccc(C(=O)Cc2nnc(C)s2)cc1,100% (inactive)
19,CCOC(=O)C1Cn2c(nc3c(c2=O)C(C)(CC)Cc2ccccc2-3)S1 (stereo not given),93% (inactive)
20,CCOc1cccc(OCCCOc2cccc3cccnc23)c1,93% (inactive)

# Reference: PubChem BioAssay AID1415 (NMMLSC, 2008)
